A selection: hits, their analogues and other compounds. The true share with any hit is near 15%.
HCMV antiviral = blocks human cytomegalovirus replication; AID 1259415; hit rate 4.5% among 410,000; HFF cells, HCMV-luciferase reporter, 72 h; stronger effect = lower value; activity change, negative = inhibition, % at 57.5 µM; in the data active = activity change below about -60%; inconclusive = no clear call, values can overlap the other calls; inactive = above about -39%; also: % is scaled to controls: 0 for no effect and ±100 for the full control effect
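Cell-based, HFFs, 1000 cells/well, 16 h 37C; cpds in DMSO + HCMV-luc, MOI 1 PFU/cell; 72 h 37C; OneGlo luminescence after 5 min RT; norm. to buffer vs Salinomycin 10uM.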
SARS PLpro yeast = blocks SARS-CoV papain-like protease in a yeast assay. S. cerevisiae expressing SARS-CoV PLpro, growth rescue. Potency, µM (titrated, usually from 32.9 µM), for inactives: top-dose activity, positive = growth rescue, usual class: activators. hit rate 0.19% among 330,000. AID 485353; calls by dose curve; also: potency is read from the fitted curve at half-maximal effect; 0% is about no effect; nearly all actives have a fitted effect of over 55% in size
Pf growth 48h = P. falciparum growth inhibition at 48 hours (one generation); Potency, µM (top dose mostly 28.7 µM), for the others: top-dose activity change, negative = inhibition, usual class: inhibitors; AID 504832; hit rate 5.9% among 310,000; P. falciparum luciferase growth in erythrocytes, 48 h; also: potency is read from the fitted curve at half-maximal effect; % is scaled to controls: 0 for no effect and ±100 for the full control effect
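Erythrocytes infected with P. falciparum carrying an integrated firefly luciferase reporter (2% hematocrit, 0.1% parasitemia final) were exposed to compounds in RPMI 1640 with 0.5% Albumax at 37 C, 5% CO2. Growth inhibition was scored as reduced luminescence.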
Sm TGR block = inhibitors of Schistosoma mansoni thioredoxin glutathione reductase. Q962Y6. purified TGR, DTNB reduction, TNB absorbance 405 nm. Potency, µM (series often up to 114 µM), for inactives: at the top dose activity change, negative = inhibition, actives largely listed as inhibitors. hit rate 3% among 360,000. AID 485364; also: potency is read from the fitted curve at half-maximal effect; % is scaled to controls: 0 for no effect and ±100 for the full control effect; nearly all actives have a fitted effect of over 60% in size
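Kinetic colorimetric format: TGR-catalysed, NADPH-driven DTNB reduction monitored via TNB absorbance. Enzyme dispensed at 20 nM; compound exposure 15 min at room temperature before reaction start.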
HCV inh = blocks hepatitis C virus. Huh7.5.1 HCVcc-Cre infection, luciferase reporter, 44 h. AID 651820. Potency, µM (titrated, usually from 41.8 µM), for the others: top-dose activity change, negative = inhibition, hits mostly inhibitors. hit rate 3.4% among 340,000; also: potency is read from the fitted curve at half-maximal effect; % is scaled to controls: 0 for no effect and ±100 for the full control effect
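Compounds are dispensed onto cells plated 4 h earlier at 1,000 per well, with HCVcc-Cre virus (about 0.5 moi) added next. Following 44 h of culture, luminescent signal is measured for 15 sec after 15 min with substrate at room temperature.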
Pf growth 96h = P. falciparum growth inhibition at 96 hour, primary screen for plastid delayed-death inhibitors; hit rate 6.9% among 320,000; P. falciparum luciferase reporter growth, 96 h; Potency, µM (highest dose often 28.7 µM), for the others: top-dose activity change, negative = inhibition, actives largely listed as inhibitors; also: potency is read from the fitted curve at half-maximal effect; % is scaled to controls: 0 for no effect and ±100 for the full control effect
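Two-generation exposure (96 h) targets delayed-death phenotype. Reporter parasites carrying integrated firefly luciferase, in red cells at 2% hematocrit and 0.05% parasitemia final, kept at 37 C, 5% CO2; luminescence loss indicates inhibition.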
Numbers without * were called inactive; [ ] = dose if it differs, or a comment. Unless noted, calls follow the shape of the dose curve; as a rule, active = well fitted curve in the direction sought with a large enough effect; inconclusive = small, poorly fitted or top-dose-only effect, or another doubt; inactive = no such curve, though single readings can be large; an effect the other way counts as inactive or inconclusive.

For COc1cc(OCc2ccccc2)c(CC(=O)O)c([N+](=O)[O-])c1 the results were HCMV antiviral 26.9.
`COc1ccc(CNC(=O)CC(C)n2nc(C)cc2C)cc1` (configuration not stated) gave HCMV antiviral -1.5 and Sm TGR block 3.6%.
For COc1ccc(C(=O)c2c(-c3ccc(OC)cc3)oc3ccc(-c4ccc(OC)nc4)cc23)cc1 the results were HCMV antiviral -11.5 and HCV inh 28.1%.
`COc1ccc2c(c1)n([O-])c1c([n+]2=O)CCC1` gave SARS PLpro yeast 0.8%, Pf growth 48h 7.1%, Sm TGR block 39.8µM*, HCV inh -10.7% and Pf growth 96h 12.4%.
Screening O=C1c2ccccc2NC(c2ccc3c(c2)OCO3)N1O (configuration not stated) returned HCMV antiviral 60.8, SARS PLpro yeast 8.5%, Pf growth 48h -26.2%, Sm TGR block -1.7%, HCV inh -21.5% and Pf growth 96h 0.37µM*.
Screening CNC(=O)C[C@H]1C(=O)N(c2ccccc2)C[C@@H]1C returned HCMV antiviral -6.6.
Screening COc1ccccc1N1CCN(C(=O)CCC(=O)Nc2nnc(CC(C)C)s2)CC1 returned HCMV antiviral inconclusive, SARS PLpro yeast 22.4%, Pf growth 48h 0.0%, Sm TGR block 17.4%, HCV inh 4.1% and Pf growth 96h 4.4%.
CCn1cc(C(=O)N[C@@H](CCSC)C(=O)NCCN2CCOCC2)c(=O)c2cc3c(cc21)OCO3 was read as HCMV antiviral active, SARS PLpro yeast 4.0%, Pf growth 48h -28.2%, Sm TGR block -3.2%, HCV inh 11.6% and Pf growth 96h -10.9%.
`O=C1/C(=C/c2ccncc2)SC(=S)N1N1CCOCC1` gave HCMV antiviral 18.5, SARS PLpro yeast -0.1%, Pf growth 48h 10.2%, Sm TGR block 0.891µM*, HCV inh 5.5% and Pf growth 96h -0.9%.
Screening CCOC(=O)c1c(C)cc(C)n2c1nc1ccccc12 returned HCMV antiviral 12.8, SARS PLpro yeast -6.9%, Pf growth 48h inconclusive, Sm TGR block 5.5%, HCV inh -18.2% and Pf growth 96h 11.7µM*.
For O=C(CCc1nc2ccccc2c(=O)[nH]1)Nc1cc(Cl)ccc1N1CCCCC1 the results were HCMV antiviral -16.8, SARS PLpro yeast 2.1%[6.58 µM], Pf growth 48h 10.4µM*, Sm TGR block -0.4%, HCV inh inconclusive and Pf growth 96h inconclusive.
`O=C1[C@H]2[C@@H](c3ccc(F)cc3)N3C(=O)N(c4ccccc4)C(=O)[C@@]3(Cc3ccccc3)[C@H]2C(=O)N1C1CCCCC1` gave HCMV antiviral -8.9, SARS PLpro yeast 2.0%, Pf growth 48h inconclusive, Sm TGR block -3.6%, HCV inh -12.5% and Pf growth 96h inconclusive.
Screening O=C(CSc1nnc2c(n1)[nH]c1ccc(F)cc12)NCc1ccc(F)cc1 returned HCMV antiviral -34.0, SARS PLpro yeast -4.3%, Pf growth 48h 14.8%, Sm TGR block 2.7%, HCV inh 21.9% and Pf growth 96h inconclusive.
`CCc1ccc(-c2nc(CN3CCCC(C(=O)NCCc4ccc(OC)c(OC)c4)C3)c(C)o2)cc1` (configuration not stated) gave HCMV antiviral -92.3*, SARS PLpro yeast -5.5%, Pf growth 48h inconclusive, Sm TGR block -15.5%, HCV inh 8.91µM* and Pf growth 96h inconclusive.
`C[C@@H]1CN(CCCn2c3ccccc3c3ccccc32)C[C@H](C)N1` gave SARS PLpro yeast -1.9%, Pf growth 48h 8.49µM*, Sm TGR block 3.8% and Pf growth 96h 5.36µM*.
O=S(=O)(NC1CC1)c1ccc(S(=O)(=O)N2CCCC(c3nc(-c4cccnc4)no3)C2)cc1 (configuration not stated) was read as HCMV antiviral -66.3*, SARS PLpro yeast -0.5%, Pf growth 48h inconclusive, Sm TGR block 0.6%, HCV inh 15.2% and Pf growth 96h -2.8%.
